Source: the supplement of paper PMC11732987, “Enantioselective OTUD7B fragment discovery through chemoproteomics screening and high-throughput optimisation” (Communications Chemistry, 2025)

Target: EIF3F (UniProt O00303)
Test: log2 ratio of Biotin-Ahx-Ub-VS probe labelling (fragment/DMSO); higher = less target engagement (more negative = stronger competition), active = hit call of the paper (q ≤ 0.05, log2 ratio ≤ -1)
Conditions: compound concentration: 200 uM; treatment time: 3 h
Summary of the method: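 HEK293T lysate, 495 µg per sample in Tris/CHAPS/IGEPAL buffer with protease inhibitors, was treated in triplicate with fragment at 200 µM or vehicle for 3 h and then with Biotin-Ahx-Ub-VS at 0.5 µM final for 1 h. Labelled DUBs were NeutrAvidin-enriched, digested with LysC and trypsin, and run by diaPASEF LC-MS/MS. Spectronaut label-free quantities were global-median-normalised, and values are average log2 fragment/vehicle ratios by unpaired t-test on proteins with ≥2 unique peptides.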

Sequence of EIF3F (O00303 whole entry, the tested form may be a part): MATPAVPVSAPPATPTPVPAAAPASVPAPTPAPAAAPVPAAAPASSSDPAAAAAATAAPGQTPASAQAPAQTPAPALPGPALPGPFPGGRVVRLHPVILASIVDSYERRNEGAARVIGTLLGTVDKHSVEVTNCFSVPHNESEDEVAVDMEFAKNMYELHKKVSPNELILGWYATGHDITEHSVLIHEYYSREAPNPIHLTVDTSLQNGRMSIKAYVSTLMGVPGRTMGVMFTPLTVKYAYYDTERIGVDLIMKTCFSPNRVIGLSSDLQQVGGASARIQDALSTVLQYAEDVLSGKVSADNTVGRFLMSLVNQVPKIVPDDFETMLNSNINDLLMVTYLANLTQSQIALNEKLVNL

log2 ratio of Biotin-Ahx-Ub-VS probe labelling, inactive:
CC(NC(=O)CCl)c1cnn(C2CC2)c1 (stereo not given) -0.625
Cc1nc(-c2cccc(NC(=O)CCl)c2)cs1 -0.303
Cn1cc(CN(Cc2ccc(Cl)cc2)C(=O)CCl)cn1 -0.0957
O=C(CCl)NCc1cccc(F)c1 -0.186
CC(=O)C1CCCCN1C(=O)CCl (stereo not given) -0.0667
CC(NC(=O)CCl)c1cc2n(n1)CCCC2.Cl (stereo not given) -0.359
CCN(C(=O)CCl)C1CCCCC1 -0.141
O=C(CCl)Nc1ccccc1C(F)(F)F -0.519
Cc1ccc(-c2nnc(C)[nH]2)c(NC(=O)CCl)c1 -0.316
O=C(CCl)NC1CCC(C(F)(F)F)CC1 (stereo not given) -0.798
Cc1ccc(C)c(NC(=O)CCl)c1 -0.246
CC(O)CC1CCN(C(=O)CCl)CC1 (stereo not given) -0.0746
Cc1c(NC(=O)CCl)c(=O)n(-c2ccccc2)n1C -0.188
Cc1ncc2c(n1)CCN(C(=O)CCl)C2 -0.159
Cc1conc1C1CN(C(=O)CCl)C1 -0.671
Cc1ccc(CC(NC(=O)CCl)c2ccccn2)cc1.Cl (stereo not given) -0.0559
O=C(CCl)N1CCC(c2nc3ccccc3o2)CC1 -0.00792
Cc1cc(C2CCCN2C(=O)CCl)nn1C.Cl (stereo not given) -0.11
O=C(CCl)Nc1cc2c(cc1Cl)OCCO2 -0.138
O=C(CCl)N1CCC(C(O)c2ccc(F)cc2)CC1 (stereo not given) -0.0081
Cc1nc(CN2CCCN(C(=O)CCl)CC2)no1.Cl -0.233
Cc1cccn2cc(CCNC(=O)CCl)nc12.Cl -0.323
O=C(CCl)N1CCOC(CCc2ccccc2)C1 (stereo not given) -0.348
O=C(CCl)N1CCOCCC1c1ccccc1 (stereo not given) -0.267
O=C(CCl)N[C@H]1CC[C@@H](CO)CC1 -0.486
O=C(CCl)N1CCOC2(CCC2)CC1 -0.12
CC(NC(=O)CCl)c1ccc2[nH]ncc2c1 (stereo not given) -0.607
CN(C)C(=O)c1ccc(CNC(=O)CCl)cc1 0.137
Cc1cnc2[nH]cc(CCNC(=O)CCl)c2c1 -0.228
Cl.Cn1nccc1C(NC(=O)CCl)c1ccccc1 (stereo not given) -0.145
Cc1cccc(NC(=O)CCl)c1C -0.272
Cc1nnc(C(NC(=O)CCl)c2ccccc2)n1C (stereo not given) 0.534
O=C(CCl)NC1CCC2(CC1)OCCO2 -0.268
Cc1cccc2nc(CCNC(=O)CCl)cn12.Cl -0.438
N#Cc1ccc(Cl)cc1NC(=O)CCl -0.13
